Bioassay records deposited in PubChem BioAssay by National Center for Advancing Translational Sciences (NCATS).
Rows were chosen to be rich in hits. Some 22% of all compounds tested hit in one or more screens of this group.
Pf growth 48h – inhibits P. falciparum growth in the first generation, 48 h; P. falciparum luciferase growth in erythrocytes, 48 h; Potency, µM (top dose mostly 28.7 µM), for inactives: top-dose activity change, negative = inhibition, hits mostly inhibitors; 5.9% of 310,000 active; further: potency means the concentration at half of the fitted maximal effect; on the % scale 0 is the no-effect control and ±100 the full control effect
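First compound was added to culture medium, then infected red cells at 0.1% parasitemia and 2% hematocrit (final). After incubation at 37 C under 5% CO2, luciferase detection reagent was dispensed and light output recorded.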
Pf growth 96h – inhibits malaria parasite growth, 96 h. P. falciparum luciferase reporter growth, 96 h. 6.9% of 320,000 active. Potency, µM (doses to about 28.7 µM), inactives show top-dose activity change, negative = inhibition, most hits filed as inhibitors; further: potency means the concentration at half of the fitted maximal effect; on the % scale 0 is the no-effect control and ±100 the full control effect
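Parasite growth measured via integrated firefly luciferase reporter in P. falciparum. Infected erythrocytes at 2% hematocrit, 0.05% parasitemia final were treated 96 hours at 37 C under 5% CO2, and luminescence was read.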
CHX counter – affects cycloheximide protein synthesis inhibition readout, counter-screen; cell reporter, cycloheximide protein synthesis inhibition counterscreen; max response, %; 12% of 300,000 active; AID 2314; in the data active means max response mostly above about 13%, no sharp cut-off; inactive means mostly below about 14%; further: read at 38.3 µM for the half of the compounds with a filed dose; 0% is about no effect
Shiga toxin inh – Shiga toxin inhibition. inhibition, % at 38.7 µM. AID 2315. 9.2% of 290,000 active. Vero cells, Shiga toxin protein synthesis inhibition reporter; in the data active means inhibition mostly above about 28%, no sharp cut-off; inactive means mostly below about 43%; further: 0% is about no effect
LmPK inhibitor – blocks Leishmania mexicana pyruvate kinase activity | Q27686 | purified LmPK, Kinase-Glo ATP luminescence, 1 h | Potency, µM (titrated, usually from 57.5 µM), without a hit: top-dose activity change, negative = inhibition, most hits filed as inhibitors | 0.37% of 290,000 active | AID 1721; further: potency means the concentration at half of the fitted maximal effect; on the % scale 0 is the no-effect control and ±100 the full control effect
Target sequence (Q27686 whole entry, looked up): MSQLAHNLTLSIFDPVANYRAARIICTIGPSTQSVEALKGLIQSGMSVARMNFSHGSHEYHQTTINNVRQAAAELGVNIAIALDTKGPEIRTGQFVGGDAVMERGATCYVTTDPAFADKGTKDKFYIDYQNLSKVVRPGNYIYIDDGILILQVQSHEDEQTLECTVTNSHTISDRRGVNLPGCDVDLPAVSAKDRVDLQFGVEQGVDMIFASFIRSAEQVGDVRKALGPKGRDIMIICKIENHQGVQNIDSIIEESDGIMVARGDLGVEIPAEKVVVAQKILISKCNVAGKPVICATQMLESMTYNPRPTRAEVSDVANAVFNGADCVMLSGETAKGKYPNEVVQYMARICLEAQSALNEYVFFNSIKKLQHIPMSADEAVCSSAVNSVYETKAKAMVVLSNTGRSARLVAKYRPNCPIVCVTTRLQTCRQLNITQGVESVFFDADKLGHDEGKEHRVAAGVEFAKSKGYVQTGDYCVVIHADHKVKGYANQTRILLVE
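Purified LmPK (0.1 nM) with 0.5 mM PEP and 0.1 mM ADP in imidazole buffer pH 7.2 with MgCl2/KCl, 1 h at room temperature. ATP formed was read by luciferase luminescence and normalized to no-enzyme and uninhibited controls.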
Active calls of the source: *; ? = inconclusive; · = not tested or not shown; [ ] = remark or other dose. Unless noted, the call rests on the fitted dose curve; in most records, active means well fitted inhibition curve with a large enough effect; inconclusive means small, poorly fitted or top-dose-only effect, or another doubt; inactive means no such curve, though single readings can be large or run the other way.

SMILES	Pf growth 48h	Pf growth 96h	CHX counter	Shiga toxin inh	LmPK inhibitor
CC1=[N+](CC(=O)c2ccccc2)CCn2cccc21	?	25%	34*	58*	7%
CC(C)CC(=O)Nc1cccc(-c2nc3ncccc3o2)c1	-15%	?	13	31	3%
C=C[C@@H]1c2ccccc2N(S(=O)(=O)c2ccc(C)cc2)[C@H](c2ccccc2)C1(C#N)C#N	3.7µM*	?	·	·	·
CC(CCCC(C)(C)O)CC1C2=C(CCCC2=O)OC2=C1C(=O)CCC2 (centres undefined)	15%	-21%	1	-4	3%
COc1ccc(/C(N)=N/OC(=O)Cc2ccccc2[N+](=O)[O-])cc1	7%	13µM*	31*	40	-3%
CCc1cc2c(=O)c(-c3cscn3)coc2c(CN(C)C)c1O	12µM*	?	-3	-5	-1%
COC(=O)c1ccc(NC(=O)c2cccc(Cl)c2)o1	52%	56%	24*	58*	0%
CS(=O)(=O)N(CC(=O)Nc1ccccc1C(=O)N1CCCC1)c1ccccc1Br	4%	?	1	-17	-12%
CCc1ccc(C(C(=O)NC2CCCC2)N(Cc2cccnc2)C(=O)c2csnn2)cc1 (centres undefined)	?	?	-3	2	9%
CC(=O)c1cccc(NC(=O)c2ccc3c(=O)n4c(nc3c2)CCCCC4)c1	16%	5%	20	64	-5%
O=C(Nc1csc([N+](=O)[O-])c1)Nc1ccccc1Cl	?	?	36*	54*	-5%
Cc1ccc(-n2nc3c(c2NC(=O)C(C)(C)C)CS(=O)(=O)C3)cc1	10%	44%	-2	-6	-6%
OCc1cc(-c2ccc(Cl)c(Cl)c2)on1	19%	7%	1	11	-5%
CCOC(=O)CN(C)C(=O)C1CC(CO[Si](C)(C)C(C)(C)C)=CN1C(=O)OC(C)(C)C (centres undefined)	·	·	7	4	·
COc1cc(OC)cc(C(=O)Nc2nnc(SCC(=O)NCc3ccco3)s2)c1	17%	-24%	34*	97	-8%
Cc1nn(C)cc1[C@@H]1C[C@H]2CN(Cc3cccc(Cl)c3)C(=O)[C@]23CCCN13	?	?	-1	19	9%
CCOc1ccc(C(=O)C(C)OC(=O)CN2C(=O)NC(C)(C)C2=O)cc1 (centres undefined)	?	6%	·	·	·
C/C(=N\Nc1ccccn1)c1ccc(N2CCOCC2)cc1	178%	76%	41*	116*	0%
COc1ccc(NC2=NC(C)(C)CS2)cc1	70%	0%	28*	70*	-3%
COc1ccccc1NC(=O)CCNC(=O)c1ccc(C)cc1	1%	2%	12	4	4%
CNc1nnc(-c2ccncc2)s1	14%	-33%	-5	-4	4%
CCOc1cccc(OCCOCCN(C)C)c1	-1%	12%	12	52*	-10%
CC(=O)Cn1cnc2sc(-c3ccccc3)cc2c1=O	·	167%	39*	36*	1%
N#CC(C(=O)Nc1ccc(Cl)c(Cl)c1)=C1Nc2ccccc2N1	7%	2.6µM*	11	-13	7%
COc1ccc2[nH]c(O)c(N=NC(=O)Cc3cccs3)c2c1	5%	24%	27*	39*	1%
SMILES	Pf growth 48h	Pf growth 96h	CHX counter	Shiga toxin inh	LmPK inhibitor
O=C(Cc1ccc(Cl)cc1)N1CCN(c2ccccc2)CC1	2%[0.00184 µM]	54%	31*	63	1%
O=C(CSCc1ccc(Br)cc1)N1CCOCC1	18%	20%	31*	64*	-5%
Cc1cc2c(cc1C)NC(c1c(C)n(C)n(-c3ccccc3)c1=O)C1=C(CC(C)(C)CC1=O)N2 (centres undefined)	?	10µM*	19*	39*	3%
Cc1nc2ccc(NC(=O)c3ccc(Cl)c([N+](=O)[O-])c3)cc2s1	18%	38%	1	20	0%
CCCOc1ccc2ccccc2c1/C=C1\SC(=O)NC1=O	-18%	?	-1	·	4%
CCN(CC)C(=O)CSc1ncnc2c1nnn2-c1ccc(F)cc1	2%	11%	-1	5	1%
O=[N+]([O-])c1cccnc1Oc1ccc(C2SCCS2)cc1	4.7µM*	10µM*	58*	73*	4%
COc1cccc2cc(-c3nc(-c4cccs4)cs3)c(=O)oc12	34%	?	37*	127*	7%
N#Cc1ccc(-c2ccc(OCC3CNC(=O)O3)cc2)cc1 (centres undefined)	35%	0%	47*	65*	-1%
Cc1ccc(NC(=O)C(=Cc2ccc(C(=O)O)cc2)C(=O)Nc2ccc(C)cc2C)c(C)c1	?	?	2	19	0%
CS(=O)(=O)c1ccc(NC(=O)CCN2C(=O)C3CC=CCC3C2=O)cc1 (centres undefined)	0%	-7%	·	·	·
C=CCn1c(Sc2ncc([N+](=O)[O-])s2)n[nH]c1=O	?	10µM*	21*	32	6%
COc1ccccc1NC(=O)Nc1nnc(C(C)c2ccccc2)s1 (centres undefined)	45%	?	2	12	-3%
O=C(CN1CCN(S(=O)(=O)c2ccc(Cl)cc2)CC1)NC1CC1	6%	28%	-5	-18	-9%
CC(C)N1CCc2c(sc(NC(=O)c3ccc(C(=O)c4ccccc4)cc3)c2C(N)=O)C1	13µM*	?	5	-5	-4%
CCOc1ccccc1N(CC(=O)Nc1cccnc1)S(C)(=O)=O	-16%	·	-2	19	-3%
CCc1nnc(NC(=O)CN2CCN(c3nc(-c4ccccc4)cs3)CC2)s1	10µM*	9.3µM*	-6	-8	0%
Cc1ccc(C(=O)Nc2nc3ccc(S(C)(=O)=O)cc3s2)o1	233%	356%	34*	44*	14µM*
COc1ccc(/C=C/c2nc3ccccc3n2C)cc1	86%	20%	-22	-37	18µM*
CC(C)C(NC(=O)c1ccccc1)C(=O)N/N=C\c1ccco1 (centres undefined)	4%	2%	-3	23	-1%
Cc1cccc(-c2c3c(=O)n(C)c(=O)n(C)c3cn2-c2ccccc2O)c1	1.9µM*	8.3µM*	9	11	0%
Cc1ccc(NC(=O)CN(C)S(=O)(=O)c2ccc3c(c2)n(C)c(=O)c(=O)n3C)cc1	?	12µM*	-1	-3	-4%
Cc1ccccc1C(=O)N1CCC(C(=O)NN2C(=O)NC3(CCCCC3)C2=O)CC1	?	17%	·	·	·
Cc1nn(-c2ccccc2)c(C)c1/C=C/C(=O)OCC(=O)Nc1ncc(C(F)(F)F)cc1Cl	-6%	6%	-4	-7	3%
